From PubChem BioAssay (NCI)
“And” between values parts separate entries of the source, which are not always exact repeats. Identical values can stand only once. This is part of a sample that, as a whole, favours compounds with a hit. Of some 83,000 tested, about 20% had one in any assay.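 48-hour exposure, single concentration, 96-well plates; percent growth endpoint where 0 means no net growth. Active: below 10.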 The source made the active and inactive calls.

Experiments:
Assay in all cases: NCI-60 one-dose screen, 48 h (100 = growth as untreated, 0 = no growth, -100 = all killed)
Conditions in all cases: 10 µM unless noted
HCT-15 colon = test system: HCT-15 colon
HT29 colon = test system: HT29 colon
SNB-75 CNS = test system: SNB-75 CNS
SNB-19 CNS = test system: SNB-19 CNS
U251 CNS = test system: U251 CNS
PC-3 prostate = test system: PC-3 prostate
SK-MEL-5 melanoma = test system: SK-MEL-5 melanoma
UACC-62 melanoma = test system: UACC-62 melanoma
LOX IMVI melanoma = test system: LOX IMVI melanoma
SK-MEL-28 melanoma = test system: SK-MEL-28 melanoma

In the case of CCNC(=O)Nc1ccc(-c2nc3c(c(N4CCOC[C@@H]4C)n2)CCN(C2COC2)C3)cc1, the growth (HCT-15 colon) was 60.3% (inactive) and 15.9% (inactive), the growth (HT29 colon) was 49.7% (inactive) and 15.9% (inactive) and the growth (SNB-75 CNS) was 22.9% (inactive) and -33.2% (active). For the same compound, the growth (SNB-19 CNS) was 59.2% (inactive) and 15.7% (inactive), the growth (U251 CNS) was 55.9% (inactive) and 7.52% (active) and the growth (PC-3 prostate) was 26.6% (inactive) and 12.6% (inactive). For the same compound, the growth (SK-MEL-5 melanoma) was 22.4% (inactive) and -26.4% (active), the growth (UACC-62 melanoma) was 9.26% (active) and -20.5% (active) and the growth (LOX IMVI melanoma) was 33.9% (inactive) and 1.39% (active). For the same compound, the growth (SK-MEL-28 melanoma) was 25.1% (inactive) and -5.25% (active).

With CNc1cc(-c2cccc(OC(F)(F)F)c2)nc2ccc(N3CCCC3)cc12 the growth (HCT-15 colon) was 13.5% (inactive) and -8.32% (active) and 3.05% (active), the growth (HT29 colon) was 5.99% (active) and 1.66% (active) and 1.06% (active) and the growth (SNB-75 CNS) was 107% (inactive) and 76.5% (inactive). For the same compound, the growth (SNB-19 CNS) was 18.7% (inactive) and 12.2% (inactive) and 16.2% (inactive), the growth (U251 CNS) was -42.1% (active) and -81.2% (active) and -79.4% (active) and the growth (PC-3 prostate) was -72% (active) and 8.8% (active) and 13.1% (inactive). The growth (SK-MEL-5 melanoma) was -77.4% (active) and -88.7% (active) and -70.6% (active), the growth (UACC-62 melanoma) was -71.8% (active) and -74.8% (active) and -72.1% (active) and the growth (LOX IMVI melanoma) was -64.1% (active) and -93.8% (active) and -90.1% (active). For the same compound, the growth (SK-MEL-28 melanoma) was -66.3% (active) and -82.3% (active) and -64.4% (active).

For COc1cc(/C=N/Nc2nc3c([nH]2)c(=O)n(C)c(=O)n3C)ccc1O, the growth (HCT-15 colon) was 105% (inactive), the growth (HT29 colon) was 97.7% (inactive) and 110% (inactive) and the growth (SNB-75 CNS) was 86.9% (inactive) and 88% (inactive). For the same compound, the growth (SNB-19 CNS) was 112% (inactive) and 108% (inactive), the growth (U251 CNS) was 99.1% (inactive) and 104% (inactive) and the growth (PC-3 prostate) was 99% (inactive) and 98% (inactive). For the same compound, the growth (SK-MEL-5 melanoma) was 97.9% (inactive) and 104% (inactive), the growth (UACC-62 melanoma) was 91.9% (inactive) and 97.9% (inactive) and the growth (LOX IMVI melanoma) was 98.2% (inactive) and 116% (inactive). The growth (SK-MEL-28 melanoma) was 108% (inactive) and 107% (inactive).

For CC(C)Oc1ccc2cc(-c3nn(CC4CCNCC4)c4ncnc(N)c34)ccc2c1, the growth (HCT-15 colon) was 61.9% (inactive) and -7.35% (active), the growth (HT29 colon) was 37.9% (inactive) and -13.1% (active) and the growth (SNB-75 CNS) was 59% (inactive) and -38.7% (active). For the same compound, the growth (SNB-19 CNS) was 92.7% (inactive) and 24.8% (inactive), the growth (U251 CNS) was 77.7% (inactive) and -11.9% (active) and the growth (PC-3 prostate) was 65.1% (inactive) and 16.6% (inactive). The growth (SK-MEL-5 melanoma) was 59.8% (inactive) and -94.4% (active), the growth (UACC-62 melanoma) was -65.3% (active) and the growth (LOX IMVI melanoma) was 69.8% (inactive) and -80.3% (active). For the same compound, the growth (SK-MEL-28 melanoma) was 79.1% (inactive) and -85.7% (active).

For CCOC(=O)C(C(=O)OCC)C(c1ccccc1)N1CCN(c2ccccc2)CC1 (stereo not given), the growth (HCT-15 colon) was 108% (inactive) and 94.8% (inactive), the growth (HT29 colon) was 107% (inactive) and 106% (inactive) and the growth (SNB-75 CNS) was 94.7% (inactive) and 103% (inactive). The growth (SNB-19 CNS) was 99.4% (inactive) and 110% (inactive), the growth (U251 CNS) was 105% (inactive) and 98% (inactive) and the growth (PC-3 prostate) was 110% (inactive) and 109% (inactive). For the same compound, the growth (SK-MEL-5 melanoma) was 105% (inactive) and 102% (inactive), the growth (UACC-62 melanoma) was 98.7% (inactive) and 107% (inactive) and the growth (LOX IMVI melanoma) was 103% (inactive) and 98.4% (inactive). For the same compound, the growth (SK-MEL-28 melanoma) was 109% (inactive) and 111% (inactive).

CC(C)Cc1ccc(C(C)C(=O)NCc2ccc(Cn3c(=O)sn(CCCI)c3=O)cc2)cc1 (stereo not given) was tested, and the growth (HCT-15 colon) was 101% (inactive) and -54.2% (active), the growth (HT29 colon) was 61.7% (inactive) and -58.7% (active) and the growth (SNB-75 CNS) was 95.4% (inactive) and -73.6% (active). The growth (SNB-19 CNS) was 85.4% (inactive) and 37.4% (inactive), the growth (U251 CNS) was 83.4% (inactive) and -70.5% (active) and the growth (PC-3 prostate) was 93.6% (inactive) and -70% (active). For the same compound, the growth (SK-MEL-5 melanoma) was 74.2% (inactive) and -96.6% (active), the growth (UACC-62 melanoma) was 95.2% (inactive) and -83.2% (active) and the growth (LOX IMVI melanoma) was 99.6% (inactive) and -96.6% (active). The growth (SK-MEL-28 melanoma) was 106% (inactive) and -72.2% (active).

With Cn1cnc([N+](=O)[O-])c1Sc1ncnc2nc[nH]c12 the growth (HCT-15 colon) was 83.6% (inactive) and 95.5% (inactive), the growth (HT29 colon) was 59.4% (inactive) and 73.2% (inactive) and the growth (SNB-75 CNS) was 39.2% (inactive) and 58% (inactive). For the same compound, the growth (SNB-19 CNS) was 96.8% (inactive) and 110% (inactive), the growth (U251 CNS) was 78.6% (inactive) and 93.7% (inactive) and the growth (PC-3 prostate) was 76.6% (inactive) and 91.5% (inactive). The growth (SK-MEL-5 melanoma) was 77.9% (inactive), the growth (UACC-62 melanoma) was 20.2% (inactive) and 35.8% (inactive) and the growth (LOX IMVI melanoma) was 22.4% (inactive) and 22.5% (inactive). For the same compound, the growth (SK-MEL-28 melanoma) was 105% (inactive) and 116% (inactive).

For CN(C)c1ccc(/C=C(\C#N)c2ccccc2)cc1, the growth (HCT-15 colon) was 26.3% (inactive) and 29.3% (inactive) and 29.4% (inactive), the growth (HT29 colon) was 12.4% (inactive) and 6.06% (active) and 3.67% (active) and the growth (SNB-75 CNS) was 4.23% (active) and 15.8% (inactive). The growth (SNB-19 CNS) was 61.4% (inactive) and 52.5% (inactive) and 35.8% (inactive), the growth (U251 CNS) was 18.5% (inactive) and 32.3% (inactive) and 23.9% (inactive) and the growth (PC-3 prostate) was 18.9% (inactive) and 36% (inactive) and 19.5% (inactive). The growth (SK-MEL-5 melanoma) was 31.6% (inactive) and 26.3% (inactive) and 19.4% (inactive), the growth (UACC-62 melanoma) was 32.6% (inactive) and 21.9% (inactive) and 22.2% (inactive) and the growth (LOX IMVI melanoma) was 51.1% (inactive) and 41.1% (inactive) and 42.4% (inactive). The growth (SK-MEL-28 melanoma) was 97.7% (inactive) and 70.6% (inactive) and 64.5% (inactive).

With Cc1cc(=O)[nH]c(O)c1C#N the growth (HCT-15 colon) was 98% (inactive) and 107% (inactive), the growth (HT29 colon) was 109% (inactive) and 116% (inactive) and the growth (SNB-75 CNS) was 72.5% (inactive) and 96.7% (inactive). For the same compound, the growth (SNB-19 CNS) was 98.4% (inactive) and 94.7% (inactive), the growth (U251 CNS) was 101% (inactive) and 98.2% (inactive) and the growth (PC-3 prostate) was 114% (inactive) and 102% (inactive). The growth (SK-MEL-5 melanoma) was 100% (inactive) and 106% (inactive), the growth (UACC-62 melanoma) was 97.7% (inactive) and 96.5% (inactive) and the growth (LOX IMVI melanoma) was 98.5% (inactive) and 97.1% (inactive). The growth (SK-MEL-28 melanoma) was 98.2% (inactive) and 157% (inactive).

For O=S1(=O)CC(Br)C(Br)C1 (stereo not given), the growth (HCT-15 colon) was 49.1% (inactive) and 61.1% (inactive), the growth (HT29 colon) was 27.7% (inactive) and 79% (inactive) and the growth (SNB-75 CNS) was 100% (inactive) and 88.8% (inactive). For the same compound, the growth (SNB-19 CNS) was 98.7% (inactive) and 97.2% (inactive), the growth (U251 CNS) was 98% (inactive) and 97% (inactive) and the growth (PC-3 prostate) was 86.3% (inactive) and 92.6% (inactive). The growth (SK-MEL-5 melanoma) was 93.2% (inactive) and 99.2% (inactive), the growth (UACC-62 melanoma) was 86.5% (inactive) and 93.4% (inactive) and the growth (LOX IMVI melanoma) was 81.3% (inactive) and 38.4% (inactive). The growth (SK-MEL-28 melanoma) was 80.8% (inactive) and 106% (inactive).

For O=C1OC2(c3ccccc31)c1ccc(O)c(O)c1Oc1c2ccc(O)c1O, the growth (HCT-15 colon) was 94.5% (inactive) and 123% (inactive), the growth (HT29 colon) was 102% (inactive) and 116% (inactive) and the growth (SNB-75 CNS) was 101% (inactive) and 88.3% (inactive). The growth (SNB-19 CNS) was 110% (inactive) and 108% (inactive), the growth (U251 CNS) was 104% (inactive) and the growth (PC-3 prostate) was 81% (inactive) and 89.2% (inactive). For the same compound, the growth (SK-MEL-5 melanoma) was 106% (inactive) and 100% (inactive), the growth (UACC-62 melanoma) was 108% (inactive) and 102% (inactive) and the growth (LOX IMVI melanoma) was 90.7% (inactive) and 103% (inactive). The growth (SK-MEL-28 melanoma) was 112% (inactive) and 117% (inactive).

CCOc1ccc2nc3cc(N)ccc3c(N)c2c1 was tested, and the growth (HCT-15 colon) was 107% (inactive) and 90% (inactive), the growth (HT29 colon) was 75.7% (inactive) and 60.7% (inactive) and the growth (SNB-75 CNS) was 47.6% (inactive). The growth (SNB-19 CNS) was 10.5% (inactive), the growth (U251 CNS) was -12.6% (active) and 5.58% (active) and the growth (PC-3 prostate) was 61.8% (inactive) and 75.6% (inactive). The growth (SK-MEL-5 melanoma) was 43.2% (inactive), the growth (UACC-62 melanoma) was 73.8% (inactive) and the growth (LOX IMVI melanoma) was 82.5% (inactive). For the same compound, the growth (SK-MEL-28 melanoma) was 75.5% (inactive) and 89.8% (inactive).

For Cc1nn(-c2ccccc2)nc1C(=O)Nc1ccccc1C(=O)NCC1CC1, the growth (HCT-15 colon) was 87.5% (inactive) and 71.2% (inactive), the growth (HT29 colon) was 99.6% (inactive) and 72.6% (inactive) and the growth (SNB-75 CNS) was 121% (inactive) and 4.66% (active). For the same compound, the growth (SNB-19 CNS) was 122% (inactive) and 54.3% (inactive), the growth (U251 CNS) was 73.3% (inactive) and the growth (PC-3 prostate) was 85.2% (inactive) and 78.2% (inactive). The growth (SK-MEL-5 melanoma) was 95.7% (inactive) and 93.5% (inactive), the growth (UACC-62 melanoma) was 86.4% (inactive) and 88.3% (inactive) and the growth (LOX IMVI melanoma) was 86.9% (inactive). The growth (SK-MEL-28 melanoma) was 104% (inactive) and 95.8% (inactive).

With Cc1ccc(S(=O)(=O)NCN2C(=O)c3ccccc3C2=O)cc1 the growth (HCT-15 colon) was 99.3% (inactive), the growth (HT29 colon) was 104% (inactive) and the growth (SNB-75 CNS) was 96.9% (inactive). The growth (SNB-19 CNS) was 111% (inactive), the growth (U251 CNS) was 103% (inactive) and the growth (PC-3 prostate) was 102% (inactive). The growth (SK-MEL-5 melanoma) was 112% (inactive), the growth (UACC-62 melanoma) was 111% (inactive) and the growth (LOX IMVI melanoma) was 109% (inactive). For the same compound, the growth (SK-MEL-28 melanoma) was 111% (inactive).

For Nc1nc2ncc(CNc3ccc(C(=O)N[C@@H](CCc4nn[nH]n4)C(=O)O)cc3)nc2c(=O)[nH]1, the growth (HCT-15 colon) was 104% (inactive) and 103% (inactive), the growth (HT29 colon) was 104% (inactive) and 92.3% (inactive) and the growth (SNB-75 CNS) was 87.4% (inactive) and 97.4% (inactive). For the same compound, the growth (SNB-19 CNS) was 107% (inactive) and 95.6% (inactive), the growth (U251 CNS) was 99.8% (inactive) and 91.4% (inactive) and the growth (PC-3 prostate) was 101% (inactive) and 85.3% (inactive). For the same compound, the growth (SK-MEL-5 melanoma) was 101% (inactive) and 96.7% (inactive), the growth (UACC-62 melanoma) was 97.3% (inactive) and 94.5% (inactive) and the growth (LOX IMVI melanoma) was 99.5% (inactive) and 98.7% (inactive). For the same compound, the growth (SK-MEL-28 melanoma) was 97.5% (inactive) and 110% (inactive).
